These results are taken from PubChem BioAssay (NCI).

Compounds without any hit were thinned out: in the full panel of roughly 83,000, 20% have a hit.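 Step 1: grow cells in 96-well plates. Step 2: add test compound at a single concentration. Step 3: incubate 48 h. Step 4: record percent growth.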 Values without a mark were called inactive. Active and inactive are the calls of the source. Rule for the calls: active = growth percent below 10; inactive = the rest.

Some test systems named below: HCT-15 colon; HT29 colon; SNB-75 CNS; SNB-19 CNS; U251 CNS; PC-3 prostate; SK-MEL-5 melanoma; UACC-62 melanoma; LOX IMVI melanoma; SK-MEL-28 melanoma.
Assay in all cases: NCI-60 one-dose screen, 48 h (100 = growth as untreated, 0 = no growth, -100 = all killed)
Common to all, as to details: 10 µM unless noted

With `COc1cccc2c1c(C(=O)C(=O)Nc1cc(C)no1)cn2Cc1ccc(F)cc1`, the growth in the experiment on HCT-15 colon is 29.5%; in the experiment on HT29 colon it was 24.8%; in the experiment on SNB-75 CNS, 53.6%; in the experiment on SNB-19 CNS, 66%; in the experiment on U251 CNS it was 51.7%; in the experiment on PC-3 prostate it was 62.5%. Also, the growth in the experiment on SK-MEL-5 melanoma is 36.3%; in the experiment on UACC-62 melanoma, 38.7%; with LOX IMVI melanoma, 56.1%; in the experiment on SK-MEL-28 melanoma, 68.3%.
For the compound `Oc1c(O)c(Cl)c(Cl)c(Cl)c1Cl`, the growth was 26.3% in the experiment with HCT-15 colon; 62.7% in the experiment on HT29 colon; 36.7% in the experiment on SNB-75 CNS; 29.7% in the experiment with SNB-19 CNS; 38.9% in the experiment on U251 CNS; 34.5% in the experiment on PC-3 prostate. For the same compound, the growth in the experiment on SK-MEL-5 melanoma is 22.5%; in the experiment with UACC-62 melanoma, 3.58% (active); in the experiment on LOX IMVI melanoma, 24.4%; with SK-MEL-28 melanoma, 51.4%.
Turning to `COC1OC(CO)C(O)C(O)[CH]1[Hg][O]C(C)=O` (stereo not given), the growth in the experiment with HCT-15 colon is 87.1%; with HT29 colon, 79.8%; with SNB-75 CNS it was 77.3%; in the experiment with SNB-19 CNS, 94.4%; in the experiment on U251 CNS, 67.7%; with PC-3 prostate it was 87.9%. Also, the growth in the experiment with SK-MEL-5 melanoma is 86.2%; in the experiment on UACC-62 melanoma, 85.9%; with LOX IMVI melanoma, 82.3%; in the experiment on SK-MEL-28 melanoma, 97.5%.
Consider `Clc1ccc(COC(Cn2ccnc2)c2ccc(Cl)cc2Cl)cc1` (stereo not given), for which the growth was 53% in the experiment with HCT-15 colon; 43.6% with HT29 colon; 93.3% with SNB-75 CNS; 78% in the experiment on SNB-19 CNS; 64.4% with U251 CNS; 21.1% in the experiment on PC-3 prostate. Also, the growth in the experiment with SK-MEL-5 melanoma was 49.5%; in the experiment on UACC-62 melanoma it was 52.6%; in the experiment with LOX IMVI melanoma it was 31.6%; in the experiment with SK-MEL-28 melanoma, 83.9%.
Turning to `CCC(O)(CN)c1ccccc1` (stereo not given), the growth with HCT-15 colon is 103%; with HT29 colon, 95.6%; in the experiment with SNB-75 CNS it was 93.5%; in the experiment with SNB-19 CNS, 106%; in the experiment with U251 CNS it was 93.6%; with PC-3 prostate it was 87.5%. Also, the growth is 98.9% in the experiment with SK-MEL-5 melanoma, 100% with UACC-62 melanoma, 105% in the experiment on LOX IMVI melanoma and 115% in the experiment on SK-MEL-28 melanoma.
For the compound `O=C(Nc1ccc(Br)cc1)c1cc(Br)cc(Br)c1O`, the growth is -14.6% (active) with HCT-15 colon; 23.5% in the experiment on HT29 colon; -10.5% (active) in the experiment on SNB-75 CNS; 11% with SNB-19 CNS; 6.11% (active) in the experiment with U251 CNS; 9.67% (active) in the experiment with PC-3 prostate. Moreover, the growth was -71% (active) in the experiment on SK-MEL-5 melanoma, -14.2% (active) in the experiment on UACC-62 melanoma, -7.5% (active) with LOX IMVI melanoma and 33.7% in the experiment on SK-MEL-28 melanoma.
`NC(=S)c1cn(C2OC(CO)C(O)C2O)c2ncnc(N)c12` (stereo not given): the growth is -11.2% (active) in the experiment on HCT-15 colon; 2.78% (active) in the experiment with HT29 colon; -8.8% (active) in the experiment with SNB-75 CNS; 9.97% (active) in the experiment with SNB-19 CNS; -7.25% (active) with U251 CNS; 6.45% (active) with PC-3 prostate. For the same compound, the growth in the experiment on SK-MEL-5 melanoma was -73.7% (active); with UACC-62 melanoma, -77.1% (active); with LOX IMVI melanoma, -22.9% (active); in the experiment on SK-MEL-28 melanoma, -40.3% (active).
Regarding `C[C@]12CCc3nc(Nc4ccccc4F)sc3C1=CC[C@@H]1[C@@H]2CC[C@]2(C)C(=O)CC[C@@H]12`, the growth in the experiment on HCT-15 colon is 29.3%; with HT29 colon it was 19.1%; in the experiment on SNB-75 CNS, 87.3%; with SNB-19 CNS, 85.1%; with U251 CNS, 54.3%; with PC-3 prostate, 54.9%. Besides, the growth was 81.9% in the experiment on SK-MEL-5 melanoma, 85.8% in the experiment on UACC-62 melanoma, 14.5% in the experiment with LOX IMVI melanoma and 77% in the experiment with SK-MEL-28 melanoma.
Consider `CC(=O)OCC1O[C@@H]([S-])C(OC(C)=O)[C@H](OC(C)=O)[C@@H]1OC(C)=O.[Au+].c1ccc(CN2[CH-]N(Cc3ccccc3)C(c3ccccc3)=C2c2ccccc2)cc1`, for which the growth was -63% (active) in the experiment with HCT-15 colon; 50.3% in the experiment with HT29 colon; 40.8% with SNB-75 CNS; 36.8% with SNB-19 CNS; -59.3% (active) with U251 CNS; 39.4% in the experiment with PC-3 prostate. The growth with SK-MEL-5 melanoma is 48.5%; with UACC-62 melanoma, 8.41% (active); with LOX IMVI melanoma it was -65.7% (active); in the experiment on SK-MEL-28 melanoma, -56.8% (active).
Consider `Cc1cc(-c2nc3cc(F)ccc3[se]2)cc(F)c1N`, for which the growth in the experiment on HCT-15 colon was 38.2%; in the experiment on HT29 colon, 62.5%; in the experiment with SNB-75 CNS, 91.9%; in the experiment on SNB-19 CNS, 97.2%; with U251 CNS, 98.7%; in the experiment on PC-3 prostate, 72.7%. Moreover, the growth with SK-MEL-5 melanoma is 81%; with UACC-62 melanoma, 85.7%; in the experiment on LOX IMVI melanoma, 90%; in the experiment with SK-MEL-28 melanoma, 121%.
On to `CO[C@H](C(=O)O)[C@@H]1Cc2cc3cc(OC4CC(OC5CC(O)C(O)C(C)O5)C(O)C(C)O4)c(C)c(O)c3c(O)c2C(=O)[C@H]1OC1CC(OC2CC(OC3CC(C)(O)C(O)C(C)O3)C(O)C(C)O2)C(O)C(C)O1` (stereo not given in full), for which the growth in the experiment on HCT-15 colon is 38.7%; in the experiment with HT29 colon, 7.12% (active); with SNB-75 CNS, -55.1% (active); in the experiment with SNB-19 CNS it was 10.8%; with U251 CNS, 10.1%; with PC-3 prostate, 19.7%. In addition, the growth in the experiment with SK-MEL-5 melanoma was -17.2% (active); with UACC-62 melanoma, -68.1% (active); in the experiment with LOX IMVI melanoma it was -6.05% (active); with SK-MEL-28 melanoma it was -5.84% (active).
On to `CC(=O)Nc1nc2c(s1)CC[C@@]1(C)C2=CC[C@H]2[C@@H]3CC[C@H](O)[C@@]3(C)CC[C@@H]21`, for which the growth in the experiment on HCT-15 colon is 29.5%; with HT29 colon, 20.8%; with SNB-75 CNS, 54.5%; with SNB-19 CNS it was 62.1%; with U251 CNS, 48.5%; with PC-3 prostate, 67.8%. The growth with SK-MEL-5 melanoma is 53.7%; with UACC-62 melanoma it was 34.9%; in the experiment on LOX IMVI melanoma it was 53.6%; in the experiment on SK-MEL-28 melanoma, 56.4%.
As to `Cn1cc(C2=C(c3cn(C4CCN(Cc5ccccn5)CC4)c4ccccc34)C(=O)NC2=O)c2ccccc21`, the growth in the experiment with HCT-15 colon was 85.9%; with HT29 colon it was 14.3%; in the experiment with SNB-75 CNS, 57.8%; in the experiment with SNB-19 CNS it was 101%; in the experiment on U251 CNS it was 88.4%; in the experiment on PC-3 prostate it was 92.2%. Further, the growth in the experiment on SK-MEL-5 melanoma is 69.2%; in the experiment with UACC-62 melanoma, 13.7%; with LOX IMVI melanoma, 48.5%; with SK-MEL-28 melanoma, 18.7%.
